Out of some 2,400 compounds screened, about 580 (24%) were called active. These entries were drawn from the full list. Unmarked numbers belong to inactive results.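 Rule for the calls: active = activity change at or above the mean plus 3 SD of buffer wells without dofetilide, per plate; inactive = the rest.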

The assay deals with Potassium voltage-gated channel subfamily KQT member 2 (Rattus norvegicus) (UniProt O88943). In words: rat KCNQ2 channel activation by compounds alone, confirmation, counter-screen for hERG block protector project, cell-based, CHO, FluxOR thallium flux (AID 1942).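 Note: normalized value minus buffer-control mean plus three SD of buffer wells.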 The settings on record: CHO-KCNQ2 cells, FluxOR thallium flux fluorescence; at 10 µM; hits give high values.
Chain of Potassium voltage-gated channel subfamily KQT member 2 (Rattus norvegicus) (O88943 whole entry, looked up): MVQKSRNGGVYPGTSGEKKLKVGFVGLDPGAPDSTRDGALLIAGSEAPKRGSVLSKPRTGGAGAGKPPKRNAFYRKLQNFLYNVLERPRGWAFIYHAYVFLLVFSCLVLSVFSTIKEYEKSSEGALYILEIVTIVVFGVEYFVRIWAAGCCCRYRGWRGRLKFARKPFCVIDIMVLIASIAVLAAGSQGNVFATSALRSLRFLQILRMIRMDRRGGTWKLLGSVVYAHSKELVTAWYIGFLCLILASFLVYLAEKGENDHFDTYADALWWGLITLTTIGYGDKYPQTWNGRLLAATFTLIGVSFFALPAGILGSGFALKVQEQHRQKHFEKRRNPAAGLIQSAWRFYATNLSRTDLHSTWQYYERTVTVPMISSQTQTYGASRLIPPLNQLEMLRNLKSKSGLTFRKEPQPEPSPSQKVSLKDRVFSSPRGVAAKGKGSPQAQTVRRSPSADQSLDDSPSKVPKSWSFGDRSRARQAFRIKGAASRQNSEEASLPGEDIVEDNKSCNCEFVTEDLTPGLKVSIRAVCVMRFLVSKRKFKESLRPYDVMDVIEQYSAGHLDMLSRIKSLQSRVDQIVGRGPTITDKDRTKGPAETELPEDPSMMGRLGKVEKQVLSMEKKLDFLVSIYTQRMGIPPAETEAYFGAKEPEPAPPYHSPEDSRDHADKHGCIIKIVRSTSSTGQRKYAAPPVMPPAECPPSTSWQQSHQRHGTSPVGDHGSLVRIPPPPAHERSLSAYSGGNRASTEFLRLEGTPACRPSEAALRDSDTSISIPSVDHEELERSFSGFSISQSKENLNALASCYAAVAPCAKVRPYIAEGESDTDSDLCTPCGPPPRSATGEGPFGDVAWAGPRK
Take `CCOC(=O)C1=C(O)/C(=C/c2ccc(OCC(=O)O)c(OC)c2)SC1=Nc1ccc(OCC)cc1`: the activity change, less the hit threshold was -27.2%.

In the case of `O=C(NNc1nc2c(F)cccc2s1)c1cc(=O)c2ccccc2o1`, the activity change, less the hit threshold is -19.2%.

For `CC1CCc2c(sc3[nH]c(=S)n(C)c(=O)c23)C1` (stereo not given), the activity change, less the hit threshold was 72.5% (active).

Take `Cc1ccc(NC(=S)NC(=O)c2cncc(Br)c2)cc1Cl`: the activity change, less the hit threshold was -17.8%.

As to `Cc1ccc(NC(=O)c2ccc3c(c2)OCO3)cc1Cl`, the activity change, less the hit threshold is -14.7%.

For the molecule `CSC1=C(C#N)C(CC(C)C)C2=C(CCCC2=O)N1` (stereo not given), the activity change, less the hit threshold is -12.3%.

On to `CCOc1ccccc1Nc1nc(-c2sc(C)nc2C)cs1`, for which the activity change, less the hit threshold is -22%.

`CN(Cc1ccccc1)C1CCN(Cc2ccccc2[N+](=O)[O-])CC1`: the activity change, less the hit threshold was -15.5%.

Regarding `O=C(COc1ccccc1)Nc1ccc(S(=O)(=O)Nc2ccccn2)cc1`, the activity change, less the hit threshold is -14.4%.

For `Cc1ccc(C(=O)NNC(=S)NC(=O)c2ccc(Cl)cc2)cc1`, the activity change, less the hit threshold was -28.7%.

As for `CCCOc1ccc(CN(CCC#N)C(=S)NC(=O)c2ccccc2)cc1`, the activity change, less the hit threshold is 7.3% (active).

As for `COc1ccc(CC(=O)Nc2ccc(-c3noc(-c4ccccc4OC)n3)cc2)cc1`, the activity change, less the hit threshold is -16.7%.

`COc1cc(/C=N/Nc2nc(N3CCCC3)nc(N3CCCC3)n2)ccc1OCc1ccccc1F`: the activity change, less the hit threshold was -23.8%.

Take `Cc1ccc(-c2nc(CSCC(=O)N3CCOCC3)c(C)o2)cc1`: the activity change, less the hit threshold was -25.1%.

On to `CCOC(=O)C1=NN(C(=O)c2ccc(OC)cc2)C(O)(c2ccc(Cl)cc2)C1` (stereo not given), for which the activity change, less the hit threshold is 71.1% (active).

Consider `S=c1[nH]cc(Cc2ccccc2)s1`, for which the activity change, less the hit threshold is 1.4% (active).

Regarding `CCOC(=O)Cc1csc(NC(=S)NC(=O)c2ccccc2C)n1`, the activity change, less the hit threshold is 3.3% (active).

With `COc1ccc(-n2c(O)c(/C=C3\C=Nc4ccccc43)c(=O)[nH]c2=O)cc1`, the activity change, less the hit threshold was -40%.

With `CC(C)(C)c1ccc(C(=O)CC(=O)c2cc(Cl)ccc2O)cc1`, the activity change, less the hit threshold was -11.6%.

Turning to `O=[N+]([O-])C1=CC=C2C(=NC3(CCCCC3)N2O)C1=NC1CCCCC1`, the activity change, less the hit threshold is -27.4%.

Regarding `O=C(O)c1ccccc1NC(=O)c1cc2ccccc2oc1=O`, the activity change, less the hit threshold is -5.1%.

For the molecule `Cc1cc(-c2ccccc2)[nH]c(=O)c1S(=O)(=O)c1ccccc1`, the activity change, less the hit threshold is -13%.

For the molecule `CC(Nc1ccc(F)cc1)=[N+](C)CCNS(=O)(=O)c1ccc(Cl)cc1`, the activity change, less the hit threshold was -10.9%.

Regarding `Nn1c(SCC(=O)Nc2ccccc2F)nnc1C1CCCCC1`, the activity change, less the hit threshold was -10.5%.

For `CC(=O)C1=C(O)C(=O)N(c2cccnc2)C1c1ccc(Cl)cc1` (stereo not given), the activity change, less the hit threshold is -25.8%.

For the molecule `CCOc1c(OC)ccc2c3c(c(=O)oc12)CCCC3`, the activity change, less the hit threshold is -8.2%.

As to `CC(C)(C)C(=O)NC(=S)N1CCOCC1`, the activity change, less the hit threshold was -8%.

On to `CCOc1ccc2nc(/N=C/c3nc(-c4ccccc4)oc3O)sc2c1`, for which the activity change, less the hit threshold was -11.5%.

As to `CCn1cc(CCC(=O)NCc2cccc(OC)c2OC)c2ccccc21`, the activity change, less the hit threshold is -13%.

As for `O=C(/C=C/Nc1ccc(F)cc1)c1ccco1`, the activity change, less the hit threshold is -17.3%.

For the molecule `O=C(O)CCCNC(=O)c1nn(Cc2ccccc2)c(=O)c2ccccc12`, the activity change, less the hit threshold is -5.2%.

For `CC(C)N1CC(C(=O)Nc2ccc(Cl)c(Cl)c2)CC1=O` (stereo not given), the activity change, less the hit threshold was -15.3%.

As for `O=C(COc1ccc2c3c(c(=O)oc2c1)CCC3)NCC1CCC(C(=O)O)CC1` (stereo not given), the activity change, less the hit threshold is -17.1%.

As to `O=C1CCN(S(=O)(=O)c2ccc(Cl)cc2)CCN1`, the activity change, less the hit threshold is -21.6%.

On to `CCOC(=O)c1nnn(CC(=O)Nc2cccc(F)c2)c1C(=O)OCC`, for which the activity change, less the hit threshold was -9.5%.

Take `CCCCCC/C(C)=C1/SC(=S)NC1=O`: the activity change, less the hit threshold is 71.1% (active).

For the molecule `CC12CCC3(CO)COC(c4ccccc4O1)C2C3` (stereo not given), the activity change, less the hit threshold was -21.5%.

Consider `Cc1ccc(C(C)C)cc1S(=O)(=O)NC1CC(C)(C)NC(C)(C)C1`, for which the activity change, less the hit threshold was -26%.

With `CCOC(=O)/C=C/c1ccc2c(c1)S(=O)(=O)N(c1cccc(OC)c1)[C@H]2CC(=O)OCC`, the activity change, less the hit threshold was -13.3%.

With `CCOc1ccc2nc(/N=C/c3nc(-c4ccc(Br)cc4)oc3O)sc2c1`, the activity change, less the hit threshold is -9.3%.

For the molecule `COc1ccc(NC(=O)c2ccccc2SC)cc1OC`, the activity change, less the hit threshold was -19.4%.

Consider `CC(C)Oc1cccc(C(=O)NC(=S)N2CCN(c3ccc(C(F)(F)F)cc3[N+](=O)[O-])CC2)c1`, for which the activity change, less the hit threshold is -12.3%.

For `O=C(COc1ccccc1)Nc1ccc(F)cc1`, the activity change, less the hit threshold is -28.9%.

`O=C(NNc1c(F)c(F)cc(F)c1F)c1cc2ccccc2oc1=O`: the activity change, less the hit threshold is -13%.

Consider `CCOC(=O)NC(=S)Nc1ccc(C(C)(C)C)cc1`, for which the activity change, less the hit threshold is 1% (active).

For `COc1cccc(OCC(=O)NNC(=O)C(=O)Nc2cccc(C)c2)c1`, the activity change, less the hit threshold is 33.1% (active).

Regarding `COc1ccc(NC(=O)CN2C(=O)S/C(=C/c3cccn3-c3ccc(C(=O)O)cc3)C2=O)cc1`, the activity change, less the hit threshold is -22.6%.

Turning to `COc1cc(C(=S)N2CCOCC2)ccc1OC(=O)c1ccc([N+](=O)[O-])cc1[N+](=O)[O-]`, the activity change, less the hit threshold was -27.5%.

`COc1cccc(C=Nc2cc(C)cc(C)c2)c1O`: the activity change, less the hit threshold is 10% (active).

For `Cc1cc(C=O)c2c(c1)C=CC1(Oc3ccccc3C(=O)N1C)O2` (stereo not given), the activity change, less the hit threshold is -0.3%.

As for `CCCCOc1ccc(-c2c(C#N)c(N)[nH]c(=S)c2C#N)cc1`, the activity change, less the hit threshold was -10.1%.

Turning to `CCC1(c2ccccc2)NC(=S)N(c2ccc(C)c(C)c2)N1` (stereo not given), the activity change, less the hit threshold is 111% (active).

For the molecule `CCN(CCCn1c(=S)[nH]c2ncccc2c1=O)c1ccccc1`, the activity change, less the hit threshold was 10.4% (active).

Take `CC(=O)Nc1ccccc1C(=O)C(=O)Nc1ccccc1`: the activity change, less the hit threshold is -23.5%.

As to `COc1ccc(-c2csc(NC(=S)NC(=O)c3cccs3)n2)cc1Br`, the activity change, less the hit threshold is -20.8%.

With `N/C(=N\OCc1ccccc1)c1nonc1N`, the activity change, less the hit threshold is -14.5%.

For the molecule `O=C(NC(=S)NCc1ccc(-c2nc3ccccc3s2)cc1)c1ccco1`, the activity change, less the hit threshold was -16%.

Regarding `CCc1ccc(C(C)NC(=O)C2CCCC2)cc1` (stereo not given), the activity change, less the hit threshold is 14.8% (active).

Take `Cc1cc(=O)oc2cc(OCC(=O)OCC(=O)NC(C)C)ccc12`: the activity change, less the hit threshold is -16.8%.

As to `CC(C)Oc1cc(S(=O)(=O)N2CCCCC2)ccc1N`, the activity change, less the hit threshold is -15.7%.

Turning to `Fc1cccc2sc(Nc3nnc(-c4ccco4)o3)nc12`, the activity change, less the hit threshold was 25.3% (active).

On to `C/C(=N\NC(=O)COc1ccc(C)cc1C(C)C)c1ccc(-n2ccnc2)cc1`, for which the activity change, less the hit threshold is -22.3%.

`S=C(NCc1ccccc1)NCc1ccccc1Cl`: the activity change, less the hit threshold is -23.7%.

Consider `COc1cc2c(cc1OC)C(c1ccc([N+](=O)[O-])cc1)N(C(C)=O)CC2` (stereo not given), for which the activity change, less the hit threshold is -27%.

For `C=CCN1C(=O)C(Cc2ccc(OCC)cc2)SC1=Nc1ccc(C(=O)O)cc1` (stereo not given), the activity change, less the hit threshold was -15.5%.

For the molecule `Cc1ccc(-c2nc(CS(=O)(=O)CC(=O)NCCN3CCOCC3)c(C)o2)cc1`, the activity change, less the hit threshold was -12.6%.

Consider `Cc1cccc(/C=N/NC(=O)c2cc(Br)ccc2O)n1`, for which the activity change, less the hit threshold is 0.2% (active).

On to `Cc1ccc(CNC(=O)CN(C(=O)C2(C)CC(=O)N=C3C=CC=CN32)c2ccccc2F)cc1` (stereo not given), for which the activity change, less the hit threshold is -10.9%.

As to `CC(C)Sc1nc2ccccc2n2cnnc12`, the activity change, less the hit threshold is -12.8%.

On to `COc1cccc(C(=O)NNC(=O)C(=O)Nc2ccc(OC)cc2OC)c1`, for which the activity change, less the hit threshold was 29.6% (active).

Consider `Cc1cc(Br)c(NC(=O)COC(=O)C2CC2C)c(Br)c1` (stereo not given), for which the activity change, less the hit threshold is 4.5% (active).

In the case of `O=C(NC(=S)Nc1ccccc1N1CCCC1)c1ccccc1Br`, the activity change, less the hit threshold was -29.8%.

Consider `CCOC(=O)CN1C(=O)SC(Nc2ccc(C)cc2)C1=O` (stereo not given), for which the activity change, less the hit threshold is -7%.

`CC(C)C(=O)Nc1cccc(C(=O)Nc2ccccc2C(=O)O)c1`: the activity change, less the hit threshold was -17.8%.

With `O=C(/C=C/c1ccccc1)Nc1ccc(C(=O)N2CCCCC2)cc1`, the activity change, less the hit threshold was -11.4%.

With `C=CCN(CC=C)C(=S)NC(=O)c1ccc(-c2ccccc2)cc1`, the activity change, less the hit threshold was 21% (active).

In the case of `Cc1nc2c(C(=O)NCc3cccs3)cnn2c(C)c1Cc1ccccc1`, the activity change, less the hit threshold was -25.2%.

On to `Cc1cccc(N2CCN(C(=O)Cc3c(C(=O)O)[nH]c4ccc(Cl)cc34)CC2)c1C`, for which the activity change, less the hit threshold is 16.8% (active).

Take `O=C(NC(=S)N1CCN(c2c(Cl)cccc2[N+](=O)[O-])CC1)c1cccs1`: the activity change, less the hit threshold was 7.2% (active).

With `Cc1cccc(NC(=S)NC(=O)c2ccco2)c1C`, the activity change, less the hit threshold is 54.7% (active).

Take `CCc1ccc(/C=C/C(=O)C2C(=O)c3ccccc3C2=O)cc1`: the activity change, less the hit threshold was 37.2% (active).

For the molecule `Cn1sc(NC(=O)c2cccc(Cl)c2)nc1=O`, the activity change, less the hit threshold was -5.4%.

For the molecule `Cc1nc(-c2cc(C#N)c(Sc3ccc(Cl)cc3Cl)nc2C)cs1`, the activity change, less the hit threshold is -16.9%.

With `Cn1c(=S)[nH]c2scc(-c3cccs3)c2c1=O`, the activity change, less the hit threshold is 70.4% (active).

Regarding `Cc1ccc(-c2noc(CCC(=O)NC3CCCC3)n2)cc1`, the activity change, less the hit threshold is -9.6%.

On to `O=c1c2ccccc2nc(-c2ccccc2)n1O`, for which the activity change, less the hit threshold is -9.4%.

As for `NS(=O)(=O)c1ccc(Sc2ccc3c(c2)CCC3)nc1`, the activity change, less the hit threshold was -2.7%.

Turning to `O=C(CSc1nc2ccc(NC(=O)c3ccccc3C(=O)O)cc2s1)Nc1c(Cl)cccc1Cl`, the activity change, less the hit threshold was -7.3%.

In the case of `Cc1ccc2c(c1)C1CN(C)CCC1N2C(=S)NC(=O)c1ccc(Br)cc1` (stereo not given), the activity change, less the hit threshold was -7%.

Regarding `CCOc1cc(/C=C2/C(=O)ON=C2C)ccc1O`, the activity change, less the hit threshold is -11.8%.

In the case of `O=C(NC(=S)Nc1cccc(Cl)c1N1CCCCC1)c1cccs1`, the activity change, less the hit threshold is -12.7%.

On to `CCc1ccc(NC(=O)C(=O)NNC(=O)c2cccs2)cc1`, for which the activity change, less the hit threshold was 67.5% (active).

As for `CCC1(C)Cc2c(sc3[nH]c(=S)n(Cc4ccccc4)c(=O)c23)CO1` (stereo not given), the activity change, less the hit threshold was 48.6% (active).

On to `CCc1cc(=O)[nH]c(SCc2ccc(C)cc2)n1`, for which the activity change, less the hit threshold was -15.8%.

For the molecule `Cc1ccc(O)c(C(=O)CC(=O)c2ccccc2Cl)c1`, the activity change, less the hit threshold is -13.5%.

Source of the values: PubChem BioAssay AID1942 (Johns Hopkins Ion Channel Center, 2009).
